Bioassay records deposited in PubChem BioAssay by The Scripps Research Institute Molecular Screening Center.
MITF primary: human MITF inhibition, primary screen; AlphaScreen MITF homodimerization, bead proximity signal; inhibition, % at 2.6 µM; 650,000 compounds, 0.91% hits; AID 1259374; in the data active = inhibition above about 50%;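 also: 0% = vehicle wells with protein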
GPR151 ag: activates the human receptor GPR151 | Q8TDV0 | PathHunter beta-arrestin GPR151 cells, luminescence | activation, % at 11.2 µM | 650,000 compounds, 1% hits; in the data active = activation above about 4.9%;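 also: 0% = median of compound wells and 100% = cells with positive control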
FBW7 act: human FBW7 E3 ligase activation, primary screen; AlphaScreen FBW7–phospho-cyclin E peptide binding, activator screen; 650,000 compounds, 0.13% hits; Q969H0; normalized activity (activation), % at 26.1 µM; in the data active = normalized activity above about 1.9%;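 also: purified mutant Fbw7 with reduced substrate affinity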
TEAD-YAP block: TEAD-YAP interaction inhibition | 640,000 compounds, 1.4% hits | inhibition, % at 9.12 µM | HEK-TIYL cells, TEAD-Gal4/YAP UAS-luciferase luminescence; in the data active = inhibition above about 32%;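 also: 0% = median of test compound wells and 100% = reference inhibitor wells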
GPR151 conf act: confirmation of human GPR151 activators; 6,700 tested, under 10 active; activation, % at 11.2 µM; GPR151 PathHunter beta-arrestin cells, luminescence, 90 min; % of EA-reagent control over plate median; shares compounds with GPR151 ag;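 active = mean percent activation across replicates above the confirmation screen cutoff of 4.91%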
GPR119 counter: activates human GPR119 in a GPR151 counter-screen. shares compounds with GPR151 ag. GPR119 PathHunter beta-arrestin cells, luminescence, 90 min; 0 = compound-well median, 100 = enzyme-acceptor control. activation, % at 11.2 µM. 6,700 compounds, 0.3% hits;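 active = mean percent activation in the counterscreen above 29.09%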;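 also: counterscreen on off-target GPR119 to flag nonselective hits from the GPR151 activator screen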
* = called active by the depositor; . = no result shown. Compounds with a hit are over-represented: about 3.5% of the library has one in this group of screens.

SMILES	MITF primary	GPR151 ag	FBW7 act	TEAD-YAP block	GPR151 conf act	GPR119 counter
O=C1CC(c2nnc(Cc3ccccc3Cl)o2)CN1c1ccccc1 (stereo not given)	-12.3	5.5*	-0.1	5.8	-0.5	-10.3
O=C(C1CCN(Cc2ccc3c(c2)OCO3)CC1)N1CCOCC1	25.6	5.2*	0.0	-3.7	-0.3	10.4
O=C(CCCC(=O)N/N=C/c1cccc([N+](=O)[O-])c1)N/N=C/c1cccc([N+](=O)[O-])c1	-8.4	14.1*	0.1	6.1	0.6	2.3
Cc1cccc(-c2cc(C(=O)Nc3ccc(F)c([N+](=O)[O-])c3)c3ccccc3n2)c1	-7.5	5.7*	-0.2	-6.8	0.6	18.1
O=C(CC(NCc1ccccn1)C(=O)O)Nc1cccc([N+](=O)[O-])c1 (stereo not given)	42.9	-1.1	-0.3	-2.7	.	.
CCOc1ccccc1C1NC(=O)N(C)C(C)=C1C(=O)OC (stereo not given)	5.4	6.0*	0.1	2.1	0.1	8.0
O=C(Nc1ccccc1)c1cc(N2CCCC2CO)nc2ccccc12 (stereo not given)	8.4	-0.6	0.1	-5.2	.	.
CC(C)COCC(O)CCC(=O)NNC(=S)Nc1ccccc1 (stereo not given)	1.8	6.5*	-0.3	-5.1	0.6	13.9
CC(C)CC1NC(=O)N(CC(=O)Nc2cccc(I)c2)C1=O (stereo not given)	-4.4	8.8*	0.0	0.2	1.4	5.3
CCCc1ccc(-c2ccc(C(=O)OCC(C)CC)cc2)nc1 (stereo not given)	7.2	0.3	-0.1	-7.1	.	.
c1ccc(-c2nc(NC3CC3)cc(-c3ccncc3)n2)nc1	16.2	-0.2	-0.8	31.8	.	.
CCOC(=O)c1ccc2c(c1)C1C=CCC1C(c1ccc(Cl)cc1)N2 (stereo not given)	11.9	-1.4	0.2	9.5	.	.
CCN(CC)c1ccc(/C=C2/C(=O)NC(=O)N(Cc3ccc(F)cc3)C2=O)cc1	2.8	10.7*	-0.8	6.4	0.6	-0.5
Cc1cc(OCC(=O)Nc2ccc(S(N)(=O)=O)cc2)cc(C)c1Cl	-7.5	-0.4	-0.3	-1.8	.	.
Cn1c(Cn2cnc([N+](=O)[O-])n2)nnc1SCC(=O)c1ccccc1	-11.1	0.5	-0.1	0.6	.	.
CCCCN(C)CC(=O)Nc1cc(N(C)C)nc2ccccc12	24.4	1.0	0.0	3.6	.	.
CCCCCCCC(=O)Nc1ccc(C(=O)NCCCCCC)cc1	-6.7	0.4	-0.2	-3.7	.	.
O=C1c2cccc(F)c2C(=O)N1c1ccc(CCc2nc3ccccc3o2)cc1	4.5	0.7	0.9	-20.9	.	.
CCn1c(C)cc(C=C2C(=O)c3ccccc3C2=O)c1C	-3.7	8.2*	-0.1	66.2*	0.1	-25.8
CCCCOc1ccccc1NC(=O)/C=C/c1ccc(-c2ccccc2)cc1	2.2	5.3*	0.0	-7.7	-0.8	7.3
NC(=O)c1c(NC(=O)NC(Oc2ccccc2)(C(F)(F)F)C(F)(F)F)sc2c1CCCC2	15.8	0.5	0.2	15.4	.	.
O=C(C1CCC(CNS(=O)(=O)c2ccccc2)CC1)N1CCCC1 (stereo not given)	-10.8	-0.4	0.1	-2.9	.	.
O=C(O)c1cc([N+](=O)[O-])cc([N+](=O)[O-])c1N1CCN(CCO)CC1	17.1	5.3*	0.2	8.0	0.8	7.5
Cc1cc(N2C(=O)NC(=O)/C(=C\c3ccccc3OCC#N)C2=O)ccc1Br	-6.9	5.6*	0.2	-0.1	1.2	18.7
O=C1COc2cc(S(=O)(=O)Nc3ccc(F)cc3)ccc2N1	7.0	6.7*	0.3	-5.9	1.3	-0.2
Cc1c(Cl)cccc1NC(=O)C(=O)NCC(O)c1ccccc1 (stereo not given)	-1.6	7.3*	-0.1	-6.0	-0.2	10.1
CC(C)N(CCNc1nc(Nc2ccccn2)nc2c1ncn2C1CCCCC1)C(C)C	1.9	6.4*	-0.1	16.1	-0.2	-13.2
CCN(CC)Cc1ccc(C(=O)NCc2cnc3ccccc3c2)c(=O)[nH]1	-8.0	0.9	-0.1	10.5	.	.
Nc1sc(-c2ccccc2)cc1C(=O)N/N=C/c1cccs1	-6.2	8.4*	0.0	5.4	-0.8	-5.5
CC(CNC(=O)c1ccccc1F)c1ccc([N+](=O)[O-])cc1 (stereo not given)	6.4	-0.1	-0.1	4.1	.	.
